Results as given in PubChem BioAssay AID488789 (Broad Institute, 2010).
Results with a measured potency or affinity are listed apart. Results filed as inconclusive are left out. Activity calls are given as the source filed them.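 The calls were made as follows: active = samples whose fitted half-maximal inhibition concentration is no more than ten times the top valid dose tested; inconclusive = flat response between -70 and -30, or invalid curve fit; inactive = flat within 30 of zero, potency above limit, or signal rising.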

molecular target: Trypsin (Sus scrofa) (UniProt P00761); assay: trypsin protease activity blockade – biochemical, quenched peptide fluorescence, cherry-pick, selectivity assay for Rce1 protease inhibitor project, dose response (AID 488789); details: porcine trypsin, quenched peptide cleavage fluorescence; series mostly up to 10 µM;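 also: more negative means stronger trypsin inhibition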
Sequence (P00761 whole entry, looked up): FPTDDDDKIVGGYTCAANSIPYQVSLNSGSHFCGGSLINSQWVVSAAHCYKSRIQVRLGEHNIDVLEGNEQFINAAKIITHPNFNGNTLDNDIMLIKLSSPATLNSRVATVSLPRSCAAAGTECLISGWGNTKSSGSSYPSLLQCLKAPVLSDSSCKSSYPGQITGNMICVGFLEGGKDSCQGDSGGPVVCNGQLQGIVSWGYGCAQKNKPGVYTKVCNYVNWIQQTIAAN

outcome, inactive:
O=C(Nc1ncccn1)c1ccc([N+](=O)[O-])cc1, COc1cc(C(=O)OCC(=O)Nc2ccc(SC(F)F)cc2)cc(OC)c1OC, CN1CCN(Cc2c(C(=O)N/N=C/c3cccc(Br)c3)nnn2-c2nonc2N)CC1, Cc1nc(-c2ccc(Cl)cc2)sc1C1(C)CC(c2ccccc2Br)=NO1 (configuration not stated), CC(C)C(NC(=O)c1ccco1)C(=O)NCC(c1ccco1)N1CCCCC1 (configuration not stated), Oc1c(N=NC(=S)Nc2ccccc2F)c2ccccc2n1Cc1ccccc1Cl, COc1ccccc1CC(=O)Nc1ccc2c(C)cc(=O)oc2c1, C/C(CC1(O)C(=O)Nc2ccccc21)=N\O (configuration not stated), COc1ccc(C2Nc3ccccc3C(=O)N2Cc2ccccc2)cc1COc1ccccn1 (configuration not stated), O=C1CCN(Cc2ccccc2)CCN1[C@H](CSc1ccccc1)Cc1ccccc1, CCCNC(=O)c1c(N)n(-c2ccc(S(N)(=O)=O)cc2)c2nc3ccccc3nc12, COC(C/C=C\C(=O)[C@H](C)OCc1ccccc1)OC, CCCCCc1ccc(OCCOCCn2c[n+](C)c3ccccc32)c(CCCCC)c1, N#Cc1c(OCC(=O)c2ccccc2)nc2c(c1-c1ccco1)CCc1ccccc1-2, CC(C)N1CCN(S(=O)(=O)c2ccc3ccccc3c2)CC1, CCN(CC)CCNC(=O)c1[nH]c2ccc(OCc3ccccc3)cc2c1C, CCCCCCCCCCC[N+](C)(C)CC/C=C1/c2ccccc2Sc2ccc(Cl)cc21, CCC(COC)NC(=O)CCc1nnc(Cc2cccc(C(F)(F)F)c2)o1 (configuration not stated), CC(=O)Oc1ccc(C(=O)Nc2ccc(S(=O)(=O)NCC3CCCO3)cc2)cc1 (configuration not stated), Nc1nonc1-n1nnc(C(=O)N/N=C/c2cccc(Cl)c2)c1CSc1ccc(Cl)cc1, COc1ccccc1C1=NN(C2=NN=C(N)Cc3ncnn32)C(O)(C(F)(F)F)C1 (configuration not stated), CC(C)[C@H](NC(=O)OCc1ccccc1)C(=O)OCC(=O)Nc1c(F)cccc1F, Cc1cc(C)c2nc(N(CCCN(C)C)C(=O)c3ccc4c(c3)CCCC4)sc2c1, COc1cccc(/C=N/NC(=O)c2nnn(-c3nonc3N)c2C(C)C)c1OCc1ccc(F)cc1, CC(C)c1cccc(OCC(=O)Nc2ccc(S(=O)(=O)Nc3ccccn3)cc2)c1, COc1ccc(-c2cc(C(=O)N3CCN(c4ccccc4)CC3)c3ccccc3n2)cc1, CCN(CC)CCCN(Cc1cc2cc3c(cc2[nH]c1=O)OCO3)C(=S)NCCCN(C)C, Cc1cccc(OCCCN2C(=O)C(=O)c3cc(C)ccc32)c1, CN(C(=O)COC(=O)c1cn(-c2ccccc2)nc1-c1ccccc1)C1CCS(=O)(=O)C1 (configuration not stated), CS(=O)(=O)c1ccc(C(=O)OCC(=O)N(CCc2ccccc2)Cc2ccccc2)cc1, Cc1ccc(-c2nc(CN3CCCCC3)cc(CN3CCCCC3)c2O)cc1, CC(C)C[C@H](NC(=O)c1nc[nH]c1C(=O)N1CCNCC1)C(=O)OCc1ccccc1, CCC(=O)Nc1cccc(NC(=S)NC(=O)c2cccs2)c1, COC(C[C@H](O)C[C@H](O)[C@@H](C)OCc1ccccc1)OC, O=C(CN1CCC(NC(=O)c2ccc(Br)cc2)CC1)NCc1cccs1, Cn1c(CN2CCOCC2)c(C#N)c2ccccc21, Cc1ccc(/C=N/NC(=O)c2nnn(-c3nonc3N)c2C(C)C)o1
